A selection: hits, their analogues and other compounds. The true share with any hit is near 1.7%.
CHT inh: inhibits the human high affinity choline transporter. Q9GZV3. CHT-expressing cells, membrane potential dye, choline response; stronger effect = lower value. B-score at 10 µM. 310,000 compounds, 0.86% hits. AID 488975;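 active = B-score over 3 SD under the library average, and starting fluorescence ratio not unusually high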;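 note: choline stimulus applied at its EC90 after an EC20 pre-addition; B-score computed on integrated fluorescence ratio after choline addition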
Target sequence (Q9GZV3 whole entry, looked up): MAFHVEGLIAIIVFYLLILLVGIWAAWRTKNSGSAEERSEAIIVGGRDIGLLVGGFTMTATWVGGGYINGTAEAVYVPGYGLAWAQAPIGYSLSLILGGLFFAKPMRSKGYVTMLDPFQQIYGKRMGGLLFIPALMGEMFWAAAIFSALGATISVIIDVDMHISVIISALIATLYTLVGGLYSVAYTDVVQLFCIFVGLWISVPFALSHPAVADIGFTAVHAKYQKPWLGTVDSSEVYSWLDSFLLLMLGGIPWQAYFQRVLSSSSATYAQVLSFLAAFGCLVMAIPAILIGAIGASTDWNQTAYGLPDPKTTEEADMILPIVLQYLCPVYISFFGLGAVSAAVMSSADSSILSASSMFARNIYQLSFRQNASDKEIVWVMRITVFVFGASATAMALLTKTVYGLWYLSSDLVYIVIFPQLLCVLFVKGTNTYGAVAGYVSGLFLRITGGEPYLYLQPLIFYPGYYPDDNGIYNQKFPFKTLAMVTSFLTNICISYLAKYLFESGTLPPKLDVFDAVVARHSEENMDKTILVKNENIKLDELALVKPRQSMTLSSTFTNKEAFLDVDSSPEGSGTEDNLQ
CHT allo act: allosterically activates the human high affinity choline transporter; CHT-expressing cells, membrane potential dye, choline EC20; stronger effect = higher value; LV-AA mutant CHT in HEK293 cells; 310,000 compounds, 0.49% hits; B-score at 10 µM; Q9GZV3;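 active = initial fluorescence not abnormally high and integrated response B-score, plate-corrected, over 3 SD above library mean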
H9c2 TAG inh: inhibitors of triacylglycerol accumulation; 230,000 compounds, 0.66% hits; inhibition, % at 12.5 µM; AID 651582; H9c2 cells, Nile Red lipid (TAG) fluorescence; cells loaded with 200 µM oleic acid;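 active = pattern-corrected inhibition of lipid staining of at least 50% with the nuclear-stain viability signal not falling by more than 50%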
MIN6 prolif: induces beta-cell replication in MIN6 cells; 330,000 compounds, 0.29% hits; proliferation, % at 10 µM; MIN6 cells proliferation, ATPlite luminescence, 48 h; cells starved in 0.2% serum; 100% = growth in 10% serum;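 active = compounds whose signal lies at least 3.5 SD above the mean of all wells on their plate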
CHT inh conf: confirmation of human choline transporter CHT inhibitors | shares compounds with CHT inh | CHT activity remaining % of control (stronger effect = lower value), % at 10 µM | CHT-expressing cells, choline membrane potential dye; LV-to-AA substituted CHT, HEK293 cells | 2,400 compounds, 70% hits | AID 493221;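 active = choline transporter activity left, mean of duplicates at 10 µM, below buffer-only control mean minus 3 SD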;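 note: depolarization triggered by choline at its EC90 following an EC20 pre-addition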
HEK293 MPD ctr: counter-screen for CHT inhibitors: effect in parental HEK293 cells; shares compounds with CHT inh; 2,400 compounds, 4% hits; membrane potential dye, choline response; active = decrease or increase beyond buffer ±3SD; AID 493222; membrane potential ratio readout (active if shifted either direction beyond buffer ±3SD; no single direction) at 10 µM;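 note: parental cells lack the transporter so any hit is non-specific; ratio is peak minus trough fluorescence over baseline after EC90 choline challenge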
Each line names hits and unclear results; the compound was inactive in the other large screens (follow-up assays come after a bar, where shown).

O=C(N/N=C/c1cccnc1)c1ccc(CN2c3cccc4cccc(c34)S2(=O)=O)cc1	CHT inh -5 | CHT inh conf inactive | HEK293 MPD ctr inactive
Cc1sc2nc(CN3CCOCC3)nc(NS(=O)(=O)c3cc(Cl)ccc3Cl)c2c1C	none (no result: CHT inh, CHT allo act)
Cc1ccc(NC(=O)CSc2nnnn2-c2cccnc2)c(C)c1	none (no result: H9c2 TAG inh)
COc1ccc(NS(=O)(=O)c2ccc(NC(=O)c3ccccc3Br)cc2)nn1	CHT inh -8.5 | CHT inh conf 19% | HEK293 MPD ctr inactive
Cc1ccc(COc2ccsc2C(=O)O)cc1	none (no result: CHT inh, CHT allo act, MIN6 prolif)
CCN1CCN(c2ccc(S(=O)(=O)N3CCCCC3)cc2NC(=O)/C=C/c2ccc(F)cc2)CC1	none
Cc1cc(C)nc(SCC(=O)Nc2ccc(S(=O)(=O)N3CCCCC3)cc2)n1	none (no result: H9c2 TAG inh)
CCn1ccnc1CNC(=O)c1cc(COc2ccc(F)cc2F)on1	none
CCCC(=O)Nc1ccc(Cl)c(NC(=O)c2ccc([N+](=O)[O-])cc2Cl)c1	none (no result: H9c2 TAG inh)
Cn1c(=O)n(CC(=O)N2CCN(c3nnc(-c4ccccc4)c4ccccc34)CC2)c2ccccc21	CHT inh -5.8 (no result: H9c2 TAG inh) | CHT inh conf inactive | HEK293 MPD ctr inactive
O=C(CSc1nnc(C2CC2)n1Cc1ccccc1)N1CCNC1=O	none (no result: CHT inh, CHT allo act)
CC(C)(C)c1cc(C(F)(F)F)nc(SCCCNC(=O)c2ccco2)n1	CHT inh -5.5 | CHT inh conf inactive | HEK293 MPD ctr inactive
NS(=O)(=O)c1ccc(CNc2ccc3ccccc3n2)cc1	CHT inh -9.3 (no result: H9c2 TAG inh) | CHT inh conf 21% | HEK293 MPD ctr inactive
CCCCN(CCCC)CCNC(=O)c1cn(CC)c2ccc(S(=O)(=O)N3CCc4ccccc4C3)cc2c1=O	CHT inh -9.17 (no result: H9c2 TAG inh) | CHT inh conf 12.4% | HEK293 MPD ctr inactive
COc1cc(NC2CCCCC2O)c2nc(-c3ccc(Cl)cc3)ccc2c1 (centres undefined)	CHT inh -8.4 (no result: H9c2 TAG inh) | CHT inh conf 49% | HEK293 MPD ctr inactive
C1=C(c2ccccc2)Nc2ncnn2C1c1ccccc1 (centres undefined)	none
CSc1nnc(-c2sccc2OCc2ccc(C)cc2)n1C	CHT inh -5.3 | CHT inh conf 67% | HEK293 MPD ctr -9.8
C=CCNC(=S)NNC(=O)c1csc(C)c1CC	none (no result: H9c2 TAG inh)
CC(C)CCNC(=S)Nc1ccc([N+](=O)[O-])cc1	CHT inh -8.7 | CHT inh conf 23% | HEK293 MPD ctr inactive
CC(C)OC(=O)CN1CCN(S(=O)(=O)c2cc(Cl)ccc2Cl)CC1	CHT inh -6.4 (no result: H9c2 TAG inh) | CHT inh conf 66% | HEK293 MPD ctr inactive
O=C(Nc1cccc2[nH]c([C@H]3C[C@H](O)[C@@H](CO)O3)nc12)NC(c1ccccc1)c1ccccc1	none (no result: CHT inh, CHT allo act, MIN6 prolif)
O=S(=O)(c1ccc(Br)cc1Cl)N1CCN(CCO)CC1	none
Cc1cc(NCCCn2ccnc2)n2ncc(-c3ccc(Cl)cc3)c2n1	CHT inh -5.4 (no result: H9c2 TAG inh) | CHT inh conf 61% | HEK293 MPD ctr inactive
COc1ccc(/C=N/OC(=O)c2ccc(Cl)cc2)c(Cl)c1OC	none
CCOc1cc(C)nc(N2CCC(C(=O)NCC3CCCO3)CC2)n1 (centres undefined)	none (no result: CHT inh, CHT allo act, MIN6 prolif)
Cc1c(O)c(CN2CCCC2)cc2c1oc(=O)c1ccccc12	none
Cc1cccc2sc(N(CCCN(C)C)C(=O)c3ccc(S(=O)(=O)N4CCc5ccccc5C4)cc3)nc12	none
COC(=O)CCCCCN1C(=O)NC(C2CC2)C(C(=O)OCc2ccccc2)=C1C (centres undefined)	CHT inh -5.37 | CHT inh conf 65.2% | HEK293 MPD ctr inactive
CCCN1C2=C(C(=O)CC(C)(C)C2)C(c2ccc(F)cc2)C2=C1c1ccccc1C2=O (centres undefined)	none (no result: H9c2 TAG inh)
OCCOCCN1CCN(C2=Nc3ccccc3Sc3ccccc32)CC1	none
CC(C(=O)NC1CCCCCC1)N(c1ccccc1)S(C)(=O)=O (centres undefined)	CHT inh -12 | CHT inh conf inactive | HEK293 MPD ctr inactive
CCOc1ccc2[nH]c(C)cc(=O)c2c1	none (no result: H9c2 TAG inh)
COc1ccc(C2=Nn3c(nnc3-c3ccccc3)SC2)cc1OC	none (no result: H9c2 TAG inh)
COc1ccc(Nc2nc(N)nc(CCl)n2)cc1	none
CN(C)CCCN(C(=O)c1ccc(S(=O)(=O)N2CCc3ccccc32)cc1)c1nc2ccc(F)cc2s1	none
Cc1noc(NC(=O)c2c(-c3c(Cl)cccc3Cl)noc2C)c1[N+](=O)[O-]	CHT inh -6.1 | CHT inh conf 48% | HEK293 MPD ctr inactive
O=C(N/N=C/c1ccsc1)c1c[nH]c2ccccc12	CHT inh -7 | CHT inh conf 69% | HEK293 MPD ctr inactive
Cc1nn(-c2ccccc2)c(C)c1/C=N/NC(=O)c1cc(C(C)(C)C)[nH]n1	none
CCCc1nnc(NC(=O)c2nc(S(=O)(=O)Cc3cccc(C)c3)ncc2Cl)s1	CHT inh -5.2 (no result: H9c2 TAG inh) | CHT inh conf 30% | HEK293 MPD ctr inactive
COc1ccc(OC)c(NC(=O)Nc2nc(C(N)CCc3ccccc3)cs2)c1 (centres undefined)	none (no result: CHT inh, CHT allo act, MIN6 prolif)
CCc1cc(CC)c(/C=N/NC(N)=O)c(CC)c1/C=N/NC(N)=O	CHT inh -9.3 | CHT inh conf 19% | HEK293 MPD ctr inactive
CCCc1cc2c(=O)c(-c3cscn3)c(C(=O)OCC)oc2cc1O	CHT inh -5.8 | CHT inh conf 28% | HEK293 MPD ctr inactive
CN1CCN(CCOCCOc2ccc(Br)cc2Cl)CC1	CHT inh -6.7 (no result: H9c2 TAG inh) | CHT inh conf 56% | HEK293 MPD ctr inactive
Cn1cc(/C=C2\SC(=O)N(c3ccccc3)C2=O)c2ccccc21	CHT inh -6.5 (no result: H9c2 TAG inh) | CHT inh conf inactive | HEK293 MPD ctr inactive
CCOC(=O)N1CCN(C(=O)c2c[nH]c3ccc(S(=O)(=O)N(C)c4ccc(F)cc4)cc3c2=O)CC1	none (no result: H9c2 TAG inh)
O=[N+]([O-])c1ccc(NNC(=S)Nc2ccc(F)cc2)cc1	CHT inh -6.9 (no result: H9c2 TAG inh) | CHT inh conf inactive | HEK293 MPD ctr inactive
Cc1ccc(-n2cccc2/C=C2/C(=N)N3C(=NC2=O)SN=C3S(C)(=O)=O)cc1Cl	none (no result: H9c2 TAG inh, MIN6 prolif)
Clc1ccc2c(N3CCCC3)ccnc2c1	CHT inh -8 | CHT inh conf 26% | HEK293 MPD ctr inactive
CCCCCCCCN1[C@@H](CC(=O)O)c2ccc(C(F)(F)F)cc2S1(=O)=O	CHT inh -6.1 | CHT inh conf 65% | HEK293 MPD ctr inactive
COC(=O)Cn1c(CN2CCN(c3ccc(F)cc3)CC2)nc2c1c(=O)n(C)c(=O)n2C	CHT inh -11 | CHT inh conf -12% | HEK293 MPD ctr inactive
COc1cccc(N2CC(NS(=O)(=O)c3ccc4ccccc4c3)CC2=O)c1 (centres undefined)	none
CN(CC(=O)NCc1ccco1)S(=O)(=O)c1ccc(F)cc1	none (no result: H9c2 TAG inh)
Cn1c(CN2CCCCC2)nc2cc([N+](=O)[O-])ccc21	none

Assay outcomes: PubChem BioAssay, several laboratories
